The panel holds about 83,000 compounds, 20% with a hit somewhere; the sample as a whole holds those more often.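 96-well plates, one dose, 48 hours. Percent growth reported; active if below 10.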 A number with no mark means an inactive call. Calls of active or inactive are those of the source.
test system: HL-60(TB) leukemia; test: NCI-60 one-dose screen, 48 h (100 = growth as untreated, 0 = no growth, -100 = all killed); conditions: 10 µM unless noted

Row | Structure (SMILES) | growth
1 | CN(C)c1nc2c([nH]1)c(=O)n(C)c(=O)n2C | 108%
2 | CCCCCCC(=O)Nc1ncc(Cc2ccc(C)cc2)s1 | -18.2% (active)
3 | CCC(=O)Oc1ccc2ccccc2c1 | 103%
4 | CCOC(=O)c1ccc(Nc2sc(C(=O)c3cccc([N+](=O)[O-])c3)c(N)c2C#N)cc1 | 4.04% (active)
5 | COc1cc(NC(=O)COc2cc(C)nc3ccc(OC)cc23)cc(OC)c1 | 80.3%
6 | Cc1cc(N(CCNc2ccnc3cc(Cl)ccc23)Cc2ccc3c(c2)OCO3)nc(N2CCN(C)CC2)n1 | -57.8% (active)
7 | C#CCNC(=O)[C@H](Cc1ccccc1)NC(=O)[C@]12CC[C@@H](C(=C)C)[C@@H]1[C@H]1CC[C@@H]3[C@@]4(C)Cc5c([nH]c6ccccc56)C(C)(C)[C@@H]4CC[C@@]3(C)[C@]1(C)CC2 | 93.1%
8 | COc1cc(-c2nn(-c3ccccc3)cc2-c2ccnc(NCCNS(=O)(=O)c3ccc(Cl)cc3)n2)ccc1Cl | -35.9% (active)
9 | COc1ccc(/C(=C\c2ccc3c(c2)OCO3)C(=O)Nc2nc3ccccc3s2)cc1OC | 92%
10 | COc1cc(C(=O)/C(C)=C/c2c[nH]c3ccccc23)cc(OC)c1OC | -9.27% (active)
11 | C(=C(\C1=NCCN1)n1ccc2ccccc21)/c1ccccc1 | 96.8%
12 | c1cc(NCCCCN2CCOCC2)c2ccc3c(ccc4c(NCCN5CCOCC5)ccnc43)c2n1 | 47.2%
13 | COc1ccc(C2(O)CCCCC2)cc1 | 95.6%
14 | CC1(C)OC2COC3(C(=O)O)OC(C)(C)OC3C2O1 (centres undefined) | 106%

Source: PubChem BioAssay (NCI)
